CYP2C19 inh: blockers of cytochrome P450 2C19 activity – biochemical, luminescence, ADME assay, primary screen; inhibition, % at 5 µM; CYP2C19 Supersomes, luciferin-H EGE luminescence, 30 min; 96,000 tested, 21% active;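 active = CYP2C19 inhibition above a set limit at 5 µM in the primary screen, cut at about 50% in these data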;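 note: plate controls were negative control wells for no effect and 2.5 mM tranylcypromine positive control for full effect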
Target sequence (P33261 whole entry, looked up): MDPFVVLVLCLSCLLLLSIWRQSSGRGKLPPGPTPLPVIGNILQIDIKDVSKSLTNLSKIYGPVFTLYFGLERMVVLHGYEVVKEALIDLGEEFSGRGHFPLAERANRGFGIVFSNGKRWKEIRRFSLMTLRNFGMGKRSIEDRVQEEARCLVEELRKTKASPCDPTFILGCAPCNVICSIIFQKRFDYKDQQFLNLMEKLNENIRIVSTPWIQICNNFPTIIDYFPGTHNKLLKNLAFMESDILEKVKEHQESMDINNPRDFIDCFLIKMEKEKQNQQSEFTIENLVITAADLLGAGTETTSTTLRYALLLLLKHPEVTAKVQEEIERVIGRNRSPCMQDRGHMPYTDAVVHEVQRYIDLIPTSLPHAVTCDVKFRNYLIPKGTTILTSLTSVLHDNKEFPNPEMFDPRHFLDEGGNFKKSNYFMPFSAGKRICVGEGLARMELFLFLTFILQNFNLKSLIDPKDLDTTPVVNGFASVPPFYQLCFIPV
MRP1 act: H69AR viability gain despite doxorubicin, primary screen, MRP-1 activator project, H69AR cells, CellTiter-Glo; viability increase, % at 10 µM; 140,000 tested, 0.61% active; viability rescue;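 active = viability gain under doxorubicin at or above a set limit, the compound median plus 3 SD, cut at about 4.7% in these data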;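 note: MRP-1 overexpressing cells given doxorubicin 25 µM after compound pretreatment; 18-22 h compound pretreatment then 72 h with doxorubicin before readout; 0% = doxorubicin-only wells and 100% = vehicle-treated cells without doxorubicin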
CYP2C19 activ: human CYP2C19 activators, primary screen, biochemical, luminescence. Cytochrome P450 2C19 (Homo sapiens), P33261. activation factor at 5 µM. AID 1025, 2008. 96,000 tested, under 10 active. recombinant CYP2C19, luciferin-H EGE luminescence; hits give high values; 0 = fully inhibited enzyme, 1 = untreated enzyme;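 active = activation factor of at least 2 at 5 µM in the primary screen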;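 note: 0 = wells with 2.5 mM tranylcypromine and 1 = vehicle-only wells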
CYP2C9 act: human CYP2C9 activators, primary screen, biochemical, luminescence | Cytochrome P450 2C9 (Homo sapiens), P11712 | recombinant CYP2C9, luciferin-H conversion; hits give high values; factor 1 = untreated enzyme, 0 = blocked | activation factor at 5 µM | 96,000 tested, 1.4% active | AID 1024, 2008;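 active = activation factor of 2 or more for CYP2C9 at a 5 µM dose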;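 note: 0 = sulfaphenazole-blocked wells and 1 = vehicle-only wells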
CYP2C9 inh: blockers of cytochrome P450 2C9 activity – biochemical, luminescence, ADME assay, primary screen. CYP2C9 Supersomes, luciferin-H conversion. inhibition, % at 5 µM. 96,000 tested, 20% active. AID 777, 2007;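 active = blocking of liver enzyme CYP2C9 beyond about 50% at 5 µM, limit read from the data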
MRP resist rev: reversal of MRP1-mediated doxorubicin resistance, primary screen, H69AR cells, doxorubicin co-treatment; H69AR cells + 2 uM doxorubicin, CellTiter-Glo, 72 h; 85,000 tested, 0.04% active; AID 602, 2007; differential viability (reversal), % at 10 µM;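 active = viability drop by adding the cancer drug above about 55%, with treated viability meeting a 40% cutoff, limit read from the data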;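 note: viability without doxorubicin minus viability with 2 µM doxorubicin for each compound; larger differential means the compound sensitizes cells more to doxorubicin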
An asterisk follows results filed as active; nt = not tested or not shown. Compounds with a hit are over-represented: about 21% of the library has one in this group of screens.

SMILES	CYP2C19 inh	MRP1 act	CYP2C19 activ	CYP2C9 act	CYP2C9 inh	MRP resist rev
CC(C)Cc1nnc(NC(=O)CSc2ccccn2)s1	56*	1	0.4	0.7	31	16
Cc1cn2c(-c3ccc(Cl)cc3)nnc2s1	58*	-3	0.4	0.9	9	9
Cc1c(/C=N/n2cnnc2)c2ccccc2n1CCOc1ccccc1	79*	-3	0.2	0.5	45	-26
O=C(NC1CCCCC1)N(CCO)Cc1cc2cc3c(cc2[nH]c1=O)OCCO3	3	0	1	0.5	53*	12
COc1ccc(OCCSc2nnc(CCNC(=O)c3ccc(OC)cc3)n2C)cc1	11	0	0.9	0.8	24	nt
Cc1ccc2nc(Cl)c(C3CC(c4cccs4)=NN3S(C)(=O)=O)cc2c1 (stereo unspecified)	nt	-2	nt	nt	nt	nt
Cc1ccc(S(=O)(=O)N2CCC(C(=O)OCC(=O)N3CCc4ccccc43)CC2)cc1	-3	-2	1	1.1	-9	1
COc1ccc(S(=O)(=O)N/N=C\c2ccc3c(c2)OCO3)cc1	71*	0	0.3	0.2	79*	nt
C/C(=N\NC(=O)c1ccccc1O)c1c(O)cc(C)oc1=O	39	-5	0.6	0.4	62*	nt
COc1ccc(C2C(C(=O)N3CCN(c4ccccc4)CC3)c3ccccc3C(=O)N2C)cc1OC (stereo unspecified)	35	-2	0.7	0.3	73*	-18
O=c1c([N+](=O)[O-])c(NC2CCCCC2)c2ccccc2n1-c1ccccc1	nt	-2	nt	nt	nt	-1
COCCn1c(C)cc(C(=O)CSc2nncn2-c2ccccc2)c1C	57*	-2	0.4	1	1	-5
COc1ccc(C(C)=O)cc1COC(=O)c1cccc(N(C)C)c1	72*	-1	0.3	0.2	79*	5
O=C(OCC(=O)N1CCN(C(=O)c2ccco2)CC1)c1cc(-c2ccccc2)nc2ccccc12	50	-2	0.5	0.2	76*	10
COc1ccccc1N(CC(O)CN1C(=O)NC(C)(C)C1=O)S(=O)(=O)c1ccc(C)cc1 (stereo unspecified)	94*	-1	0.1	0.4	60*	-11
COc1cccc(-c2nnc3n2N=C(C(C)(C)C)CS3)c1	68*	-4	0.3	0.7	30	2
CC(C)CNC(=O)c1ccc(NC(=O)c2ccccc2[N+](=O)[O-])cc1	nt	-2	nt	nt	nt	nt
CCOC(=O)c1cccnc1NC(=O)c1ccccc1	nt	-2	nt	nt	nt	nt
CCN(CC)S(=O)(=O)c1ccc2oc(C(=O)N3CCc4ccccc4C3)c(C)c2c1	nt	-3	nt	nt	nt	nt
CC(C)CNC(=S)NNC(=O)c1csc2c1CCC(C)C2 (stereo unspecified)	52*	-1	0.5	0.9	6	nt
COc1ccc(N(C(=O)C(C)C)S(=O)(=O)c2cccc3cccnc23)cc1	nt	-1	nt	nt	nt	nt
COc1ccc(-n2nnnc2SCC(=O)N2C(C)CCCC2C)c(OC)c1 (stereo unspecified)	75*	0	0.2	1.9	-87	20
O=C(Nc1ccccc1C(=O)N1CCCC1)c1cccc(S(=O)(=O)N2CCCCC2)c1	-2	-2	1	0.8	18	nt
O=C(COc1ccccc1)Nc1ccccc1C(=O)NCc1ccco1	58*	-2	0.4	0.4	64*	11
CC(=O)c1cccc(NC(=O)c2ccc(N(Cc3ccccc3)S(C)(=O)=O)cc2)c1	6	1	0.9	0.9	13	14
SMILES	CYP2C19 inh	MRP1 act	CYP2C19 activ	CYP2C9 act	CYP2C9 inh	MRP resist rev
Cc1cc2ccccc2n1CCNC(=O)C(C)C	50*	-1	0.5	0.9	8	13
CCOc1cc(/C=N/NC(N)=O)cc(Br)c1OCC(=O)Nc1cccc2ccccc12	7	-2	0.9	0.9	7	nt
Cc1onc(-c2ccccc2Cl)c1C(=O)Nc1ccc(F)c(F)c1	90*	0	0.1	0.3	70*	nt
COc1ccc(N2CCN(C(c3ccccc3)c3nnnn3Cc3ccc(F)cc3)CC2)cc1 (stereo unspecified)	64*	-2	0.4	0.6	40	20
COC(=O)c1ccc2ccn(CC(=O)NC3CCCCC3)c2c1	26	-4	0.7	0.6	44	-3
COC(=O)[C@@H]1C(c2c(OC)cc(OC)cc2OC)=NO[C@H]1C(=O)OC	nt	-2	nt	nt	nt	nt
C=CCn1c(Cc2cccs2)nnc1SCC(=O)Nc1ccc(OC)c(OC)c1	16	1	0.8	0.9	9	0
COc1cc(C2c3c(-c4ccccc4)n[nH]c3C(=O)N2c2ccccc2)ccc1O (stereo unspecified)	77*	-2	0.2	0.1	92*	27
Cc1cc(Br)ccc1OCc1nc(-c2cccnc2)no1	40	-2	0.6	1.1	-10	2
Cn1cc(SCC(=O)O)c2ccccc21	3	0	1	1	3	-20
CC(=O)Nc1ccc(NC(=O)CSc2nnc(-c3ccccc3)n2Cc2ccc3c(c2)OCO3)cc1	25	-1	0.8	0.7	30	-26
O=C1C(C=NCc2ccncc2)=C(O)c2ccccc21	76*	-1	0.2	0.2	85*	9
N#Cc1nc(-c2ccccc2)oc1NCc1ccco1	13	-4	0.9	0.3	74*	0
Fc1ccc(CN2CCN(c3ncccn3)CC2)cc1	57*	0	0.4	0.9	13	6
CC1(C)NC(=O)N(CCCOc2ccc(Br)cc2Cl)C1=O	92*	-2	0.1	0.5	51*	1
CCCCn1c2c(c(=O)n(C)c1=O)C(CC(=O)OCC(=O)Nc1cccc(C(F)(F)F)c1)C(=O)N2 (stereo unspecified)	37	-2	0.6	0.1	86*	13
CCOC(=O)NCc1cc(-c2nn(C)c(=O)c3ccccc23)ccc1C	69*	-4	0.3	0.2	78*	-8
CCn1c(N)c(C(=O)NCCCOC)sc1=S	20	-2	0.8	0.8	16	11
CCOC(=O)N1CCN(C(=O)c2cccn3c(=O)c4cc(Cl)ccc4nc23)CC1	27	3	0.7	0.6	40	nt
CCCCc1ccc(NC(=O)OC)cc1	49	1	0.5	0.4	65*	-37
COc1ccc(/C=N/NC(=O)c2cc(-c3ccccc3OC(C)C)nc3ccccc23)cc1CN1CCOCC1	nt	-3	nt	nt	nt	nt
O=C(CSc1nc2cc(Cl)ccc2c(=O)n1Cc1ccco1)Nc1ccc(S(=O)(=O)N2CCOCC2)cc1	nt	-1	nt	nt	nt	nt
COc1ccc(CCNS(=O)(=O)c2ccc3c(c2)CC(C)N3C(C)=O)cc1OC (stereo unspecified)	25	-1	0.8	0.6	38	-13
COc1cc(-c2nnc3sc(Cc4ccccc4)nn23)cc(OC)c1OC	43	-4	0.6	0.5	52*	-6
C=CCn1c(SCc2nc3ccccc3[nH]2)nnc1-c1ccccn1	97*	-2	0	0.8	19	nt
Cc1ccc(-c2nnc(Nc3ccc4c(c3)OCO4)c3ccccc23)cc1S(=O)(=O)NC(C)C	nt	1	nt	nt	nt	nt
CCC(=O)NC(Nc1ccccn1)(C(=O)OC)C(F)(F)F (stereo unspecified)	nt	-1	nt	nt	nt	nt
